Here are results for three compounds from PubChem BioAssay (NCATS).

In assay [1] the target is Glucocorticoid receptor (Homo sapiens) (UniProt P04150). Put plainly: GR-GFP Redistribution (AID 450;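 active means compounds whose dose series gives a full or clear partial fitted curve of increased nuclear translocation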; further: potency means the concentration at half of the fitted maximal effect). The settings on record: U2OS GR-GFP nuclear translocation, laser cytometry, 2 h.
For assay [2] the target is unchanged. As to the kind of experiment: GR-EFC Redistribution (AID 451; calls by dose curve; further: potency means the concentration at half of the fitted maximal effect). The settings on record: CHO-K1 GR-EFC translocation, beta-gal luminescence, 2 h. The method, boiled down:
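Translocation of GR-ED fusion to nuclear EA restores b-gal, read by luminescence after 1 h room-temperature detection. Engineered CHO-K1 biosensor cells, 1,000/well, exposed 2 h at 37 C to titrations up to 46 uM final.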

In assay [3] the target is Mitogen-activated protein kinase 10 (Mus musculus) (UniProt Q61831). Put plainly: JNK3 AlphaScreen Assay (AID 530; active means well fitted curve in either direction with a large enough effect, not every such curve was filed as active;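 further: kinase came from lysate of stimulated human HepG2 cells; potency means the concentration at half of the fitted maximal effect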). The method, boiled down: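 Room-temperature AlphaScreen kinase assay; pre-activated HepG2 lysate as JNK3 source, biotin-GST-cJun(1-79) substrate, 10 uM ATP, compound 15 min preincubation.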
Assay [4] deals with Cytochrome P450 2C9 (Homo sapiens) (UniProt P11712). As to the kind of experiment: qHTS Assay for Inhibitors and Substrates of Cytochrome P450 2C9 (AID 883). Further: potency means the concentration at half of the fitted maximal effect; nearly all actives have a fitted effect of over 60% in size. The method, boiled down: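 Inhibition of CYP2C9 is scored as loss of luminescence, with 57uM sulphaphenazole defining 100% inhibition. Substrate Luciferin-H is used at 100uM, equal to its KM; enzyme at 10nM in 25mM KPO4, 60 min at 37C with NADPH regeneration.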

The target in assay [5] is Cytochrome P450 3A4 (Homo sapiens) (UniProt P08684). As to the kind of experiment: qHTS Assay for Inhibitors and Substrates of Cytochrome P450 3A4 (AID 884). Further: potency means the concentration at half of the fitted maximal effect; nearly all actives have a fitted effect of over 50% in size. An outline of the steps: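 20 nM human CYP3A4 with 25 uM Luciferin-PPXE (at KM) in 200 mM KPO4, preincubated 10 min with compound; NADPH regeneration started a 60 min RT reaction. Luciferin detected by luminescence, normalized to 57 uM ketoconazole as full inhibition.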
A general note: Quantitative high-throughput screening tests each substance at several concentrations.

Assay [6] shares this target. Put plainly: qHTS Assay for Activators of Cytochrome P450 3A4 (AID 885). Further: nearly all actives have a fitted effect of over 65% in size. The method, boiled down: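 20nM CYP3A4 + 25uM Luciferin-PPXE (=KM), 200mM KPO4; cpd 10 min RT; NADPH regen, 60 min RT; stop w/ detection buffer, 20 min; luminescence. Normalized to 57 uM ketoconazole.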
Assay [7] addresses Cytochrome P450 2D6 (Homo sapiens) (UniProt P10635). Put plainly: qHTS Assay for Inhibitors and Substrates of Cytochrome P450 2D6 (AID 891). Further: potency means the concentration at half of the fitted maximal effect; nearly all actives have a fitted effect of over 60% in size. An outline of the steps:
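Human CYP2D6 (5 nM) with 30 uM Luciferin-ME EGE (at Km) in 100 mM KPO4, compound preincubated 10 min, then NADPH regeneration system for 60 min at room temperature. Luciferin read by luminescence; normalized to 1.43 uM quinidine.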

Assay [8] has as its target Cytochrome P450 2C19 (Homo sapiens) (UniProt P33261). As to the kind of experiment: qHTS Assay for Inhibitors and Substrates of Cytochrome P450 2C19 (AID 899). Further: potency means the concentration at half of the fitted maximal effect; nearly all actives have a fitted effect of over 60% in size. An outline of the steps: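 5nM enzyme + 10uM Luciferin-H EGE (=KM), 50mM KPO4; cpd pin-transferred, 10 min 37C; NADPH regen, 60 min 37C; stopped w/ luciferin detection reagent, 20 min; luminescence. Normalized to 57uM ketoconazole (AC100).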

For assay [9], the target named is DNA dC->dU-editing enzyme APOBEC-3G (Homo sapiens) (UniProt Q9HC16). Put plainly: qHTS for inhibitors of Vif-A3G interactions: Validation (AID 588379). The method, boiled down: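 HeLa cells stably expressing Vif and A3G-eYFP, 700 cells/well, incubated overnight at 37 deg C, then exposed to compound overnight at 37 deg C. Inhibition of Vif-mediated degradation read as increased yellow fluorescence (Ex 488/Em 500-530) by laser-scanning cytometry.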

A short description of assay [10]: qHTS for Inhibitors of the vitamin D receptor (VDR): Hit Validation using a Texas Red Assay (AID 602201). An outline of the steps:
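After a 2-hour room-temperature incubation, polarization of Texas-Red emission was read (Ex 595 nm/Em 615 nm). Final mix contained 7 nM Texas Red, 1.5 uM VDR-LBD and LG19078.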

Assay [11] concerns the target Rap guanine nucleotide exchange factor 3 (Homo sapiens) (UniProt O95398). As to the kind of experiment: Confirmatory qHTS for antagonist of cAMP-regulated guanine nucleotide exchange factor 3 (EPAC1) (AID 1645880). Further: nearly all actives have a fitted effect of over 55% in size. The settings on record: EPAC1 Rap1B-BODIPY-GDP exchange, fluorescence; activity, negative = inhibition: at 115 µM (top of the series). The method, boiled down:
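Nucleotide exchange uses 100 nM EPAC1, 250 nM RAP1B-BODIPY-GDP and 50 uM GDP, with compounds in a concentration-titration series. After 5 min at room temperature, fluorescence (480 nm ex/540 nm em) is read every 5 min for 30 min. Data are normalized to control ATA and DMSO.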

Assay [12] deals with Rap guanine nucleotide exchange factor 4 (Homo sapiens) (UniProt Q8WZA2). As to the kind of experiment: Confirmatory qHTS for agonist of cAMP-regulated guanine nucleotide exchange factor 4 (EPAC2) (AID 1645884).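 Further: nucleotide exchange releases bodipy-GDP from Rap1 and this lowers its fluorescence; nearly all actives have a fitted effect of over 65% in size.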
The target is the same in assay [13]. As to the kind of experiment: Confirmatory qHTS for antagonist of cAMP-regulated guanine nucleotide exchange factor 4 (EPAC2) (AID 1645885). Further: nearly all actives have a fitted effect of over 25% in size.
The target in assay [14] is Rap guanine nucleotide exchange factor 3 (Homo sapiens) (UniProt O95398). Put plainly: Counterscreen qHTS for antagonist of cAMP-regulated guanine nucleotide exchange factor 3 (EPAC1) (AID 1645888).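 Further: fluorescence loss as bound BODIPY-GDP is released from Rap1B.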 An outline of the steps: (§1)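 Rap1B-BODIPY-GDP 250 nM + GDP 50 uM; cpds 7-pt, final 9.74 nM–152 uM (activator mode) or from 7.32 nM upwards (inhibitor mode); RT; FI 480/540 nm at 5 and 30 min, then ± cAMP, reread.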
(The purpose of a counterscreen is to sort out artefacts and off-target activity.)

Assay [15] has the same target. Put plainly: Counterscreen qHTS for agonist of cAMP-regulated guanine nucleotide exchange factor 3 (EPAC1) (AID 1645889). Further: nearly all actives have a fitted effect of over 40% in size. An outline of the steps: as §1

Unmarked numbers belong to inactive results. Results filed as inconclusive are left out. Calls of active or inactive are those of the source. Unless noted, the call rests on the fitted dose curve; in most records, active means well fitted curve in the direction sought with a large enough effect; inconclusive means small, poorly fitted or top-dose-only effect, or another doubt; inactive means no such curve, though single readings can be large; an effect the other way counts as inactive or inconclusive.

Chain of Rap guanine nucleotide exchange factor 4 (Homo sapiens) (Q8WZA2 whole entry, looked up): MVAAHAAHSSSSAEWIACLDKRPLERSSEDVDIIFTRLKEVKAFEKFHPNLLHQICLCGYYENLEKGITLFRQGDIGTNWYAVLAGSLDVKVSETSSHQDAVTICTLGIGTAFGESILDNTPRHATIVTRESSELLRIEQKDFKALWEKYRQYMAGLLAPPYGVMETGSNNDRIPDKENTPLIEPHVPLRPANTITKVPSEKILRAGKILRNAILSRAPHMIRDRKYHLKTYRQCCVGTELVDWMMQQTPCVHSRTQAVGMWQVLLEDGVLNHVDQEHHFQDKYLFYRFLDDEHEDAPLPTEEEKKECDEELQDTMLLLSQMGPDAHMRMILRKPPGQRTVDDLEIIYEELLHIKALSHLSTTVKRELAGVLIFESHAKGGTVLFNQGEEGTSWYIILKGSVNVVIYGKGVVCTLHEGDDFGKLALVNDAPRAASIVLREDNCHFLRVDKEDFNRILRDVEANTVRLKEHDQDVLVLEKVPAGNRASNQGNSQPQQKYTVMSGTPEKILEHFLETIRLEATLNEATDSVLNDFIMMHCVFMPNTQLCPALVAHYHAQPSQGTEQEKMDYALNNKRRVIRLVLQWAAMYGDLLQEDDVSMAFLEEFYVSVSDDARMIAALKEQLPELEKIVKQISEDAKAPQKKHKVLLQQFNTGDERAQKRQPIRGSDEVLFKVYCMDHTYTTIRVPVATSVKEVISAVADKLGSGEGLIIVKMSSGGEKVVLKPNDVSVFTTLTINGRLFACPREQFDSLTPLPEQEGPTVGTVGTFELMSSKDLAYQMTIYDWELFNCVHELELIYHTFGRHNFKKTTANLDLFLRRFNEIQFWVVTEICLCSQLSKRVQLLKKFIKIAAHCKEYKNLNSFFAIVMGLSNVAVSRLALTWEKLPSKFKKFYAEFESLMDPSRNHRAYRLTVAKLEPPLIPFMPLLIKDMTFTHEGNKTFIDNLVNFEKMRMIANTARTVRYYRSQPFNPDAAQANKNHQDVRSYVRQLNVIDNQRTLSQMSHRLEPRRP
Chain of Rap guanine nucleotide exchange factor 3 (Homo sapiens) (O95398 whole entry, looked up): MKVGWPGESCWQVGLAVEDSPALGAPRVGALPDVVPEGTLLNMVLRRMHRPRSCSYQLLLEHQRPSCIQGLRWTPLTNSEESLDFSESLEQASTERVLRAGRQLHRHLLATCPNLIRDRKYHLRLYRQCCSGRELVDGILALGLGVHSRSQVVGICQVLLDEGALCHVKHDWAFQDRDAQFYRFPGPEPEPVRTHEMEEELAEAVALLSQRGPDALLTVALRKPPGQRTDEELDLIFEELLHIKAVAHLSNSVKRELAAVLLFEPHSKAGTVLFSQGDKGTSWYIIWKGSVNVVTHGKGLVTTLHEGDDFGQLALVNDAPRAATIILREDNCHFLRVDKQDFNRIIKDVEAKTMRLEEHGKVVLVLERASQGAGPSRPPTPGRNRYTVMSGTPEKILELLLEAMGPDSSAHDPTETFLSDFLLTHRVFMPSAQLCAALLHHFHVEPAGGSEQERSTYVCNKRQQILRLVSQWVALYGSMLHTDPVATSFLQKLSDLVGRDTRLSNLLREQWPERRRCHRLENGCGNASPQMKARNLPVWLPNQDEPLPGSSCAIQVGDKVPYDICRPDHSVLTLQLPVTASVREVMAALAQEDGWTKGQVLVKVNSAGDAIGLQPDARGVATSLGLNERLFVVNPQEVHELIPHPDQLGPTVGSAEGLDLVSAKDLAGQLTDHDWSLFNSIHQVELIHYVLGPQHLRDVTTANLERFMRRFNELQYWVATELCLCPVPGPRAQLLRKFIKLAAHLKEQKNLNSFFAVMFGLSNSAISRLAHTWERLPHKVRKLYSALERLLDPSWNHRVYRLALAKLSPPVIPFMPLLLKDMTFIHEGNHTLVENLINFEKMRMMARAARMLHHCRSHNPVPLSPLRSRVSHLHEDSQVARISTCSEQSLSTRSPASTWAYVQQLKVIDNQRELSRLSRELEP
Chain of Cytochrome P450 3A4 (Homo sapiens) (P08684 whole entry, looked up): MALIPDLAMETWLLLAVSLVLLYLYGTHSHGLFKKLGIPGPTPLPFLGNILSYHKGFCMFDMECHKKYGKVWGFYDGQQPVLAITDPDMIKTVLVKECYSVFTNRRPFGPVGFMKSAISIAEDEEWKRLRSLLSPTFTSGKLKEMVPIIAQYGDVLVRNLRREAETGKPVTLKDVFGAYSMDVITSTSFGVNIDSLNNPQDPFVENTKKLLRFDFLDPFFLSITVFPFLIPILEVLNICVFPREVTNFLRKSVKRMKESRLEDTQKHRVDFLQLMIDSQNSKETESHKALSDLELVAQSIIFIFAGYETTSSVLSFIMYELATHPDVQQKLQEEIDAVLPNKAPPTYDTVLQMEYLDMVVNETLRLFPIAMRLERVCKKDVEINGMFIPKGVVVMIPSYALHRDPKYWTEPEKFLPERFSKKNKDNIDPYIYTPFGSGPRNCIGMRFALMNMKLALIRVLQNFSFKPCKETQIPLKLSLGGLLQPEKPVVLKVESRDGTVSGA
Chain of Glucocorticoid receptor (Homo sapiens) (P04150 whole entry, looked up): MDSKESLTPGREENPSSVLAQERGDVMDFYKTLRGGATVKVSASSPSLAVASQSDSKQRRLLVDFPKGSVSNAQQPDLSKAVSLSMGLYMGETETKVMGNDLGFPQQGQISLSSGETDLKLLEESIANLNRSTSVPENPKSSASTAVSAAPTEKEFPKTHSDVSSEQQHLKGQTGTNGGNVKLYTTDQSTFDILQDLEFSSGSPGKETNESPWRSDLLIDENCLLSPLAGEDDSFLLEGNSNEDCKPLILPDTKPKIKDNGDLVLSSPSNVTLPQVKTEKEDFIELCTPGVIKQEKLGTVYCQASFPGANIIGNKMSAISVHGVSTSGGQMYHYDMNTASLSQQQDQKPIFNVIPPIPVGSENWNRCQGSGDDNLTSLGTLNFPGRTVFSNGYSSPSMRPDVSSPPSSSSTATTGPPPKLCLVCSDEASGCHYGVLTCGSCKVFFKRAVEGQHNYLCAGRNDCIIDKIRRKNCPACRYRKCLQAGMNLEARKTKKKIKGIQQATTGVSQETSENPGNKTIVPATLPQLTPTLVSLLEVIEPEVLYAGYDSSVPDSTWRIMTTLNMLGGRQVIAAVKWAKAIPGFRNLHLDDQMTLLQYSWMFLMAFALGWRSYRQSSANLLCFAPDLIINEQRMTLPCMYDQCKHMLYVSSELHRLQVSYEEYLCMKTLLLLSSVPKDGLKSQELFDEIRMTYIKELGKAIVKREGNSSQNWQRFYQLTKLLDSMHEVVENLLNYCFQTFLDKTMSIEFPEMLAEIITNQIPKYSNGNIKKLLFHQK
Chain of DNA dC->dU-editing enzyme APOBEC-3G (Homo sapiens) (Q9HC16 whole entry, looked up): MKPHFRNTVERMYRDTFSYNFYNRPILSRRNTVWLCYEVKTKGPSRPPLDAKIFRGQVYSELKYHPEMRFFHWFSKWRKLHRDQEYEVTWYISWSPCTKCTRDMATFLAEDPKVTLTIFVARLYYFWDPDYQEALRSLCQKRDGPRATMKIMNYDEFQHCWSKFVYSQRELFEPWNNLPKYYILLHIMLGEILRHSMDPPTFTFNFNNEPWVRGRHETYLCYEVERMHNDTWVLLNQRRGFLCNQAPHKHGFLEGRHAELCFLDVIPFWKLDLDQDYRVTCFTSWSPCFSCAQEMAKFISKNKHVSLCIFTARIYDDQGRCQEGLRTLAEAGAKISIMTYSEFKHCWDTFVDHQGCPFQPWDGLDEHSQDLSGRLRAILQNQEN
Chain of Cytochrome P450 2C19 (Homo sapiens) (P33261 whole entry, looked up): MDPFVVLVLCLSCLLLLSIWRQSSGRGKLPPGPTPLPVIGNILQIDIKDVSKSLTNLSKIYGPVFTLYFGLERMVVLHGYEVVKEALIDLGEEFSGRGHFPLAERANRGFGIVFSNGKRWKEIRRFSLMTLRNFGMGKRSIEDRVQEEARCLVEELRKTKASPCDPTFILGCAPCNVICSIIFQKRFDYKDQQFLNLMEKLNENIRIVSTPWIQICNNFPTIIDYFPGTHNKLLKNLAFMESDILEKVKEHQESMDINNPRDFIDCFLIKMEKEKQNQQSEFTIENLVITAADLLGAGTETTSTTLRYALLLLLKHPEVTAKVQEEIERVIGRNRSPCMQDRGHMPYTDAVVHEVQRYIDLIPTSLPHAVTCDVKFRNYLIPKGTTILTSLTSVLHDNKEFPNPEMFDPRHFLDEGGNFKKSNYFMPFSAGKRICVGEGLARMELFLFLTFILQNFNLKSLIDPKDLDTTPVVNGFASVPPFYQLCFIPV
Chain of Cytochrome P450 2D6 (Homo sapiens) (P10635 whole entry, looked up): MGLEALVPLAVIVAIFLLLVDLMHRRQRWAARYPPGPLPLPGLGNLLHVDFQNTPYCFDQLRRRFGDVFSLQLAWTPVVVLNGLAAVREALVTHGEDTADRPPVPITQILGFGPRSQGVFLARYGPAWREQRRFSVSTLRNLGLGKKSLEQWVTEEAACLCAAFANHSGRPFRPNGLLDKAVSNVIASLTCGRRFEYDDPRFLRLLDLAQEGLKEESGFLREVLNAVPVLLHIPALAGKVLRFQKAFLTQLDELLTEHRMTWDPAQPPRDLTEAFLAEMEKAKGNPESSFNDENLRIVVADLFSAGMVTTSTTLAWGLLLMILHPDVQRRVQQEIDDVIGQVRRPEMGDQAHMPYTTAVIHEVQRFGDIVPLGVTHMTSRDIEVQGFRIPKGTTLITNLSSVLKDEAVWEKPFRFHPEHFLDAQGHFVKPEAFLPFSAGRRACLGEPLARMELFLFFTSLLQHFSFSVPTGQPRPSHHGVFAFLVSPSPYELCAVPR

For `COc1cc2cc3c4c(cc(OC)c(OC)c4c2cc1OC)CCN3C`, the Potency in assay [1] is above 46 µM; in assay [2], above 46 µM; in [3] it was 0.158 µM (active); in assay [4], 0.794 µM (active); in [5], 3.98 µM (active); in assay [7], 3.98 µM (active). Besides, the Potency in [8] is 0.0501 µM (active). Also, the outcome in assay [6] and in [9] was inactive.

Consider `O=C(O)c1cc(Nc2cc(Cl)c3nonc3c2[N+](=O)[O-])ccc1O`, for which the Potency entry in [10] was “inactive”.

On to `Cc1[nH]c2ccccc2c1C(c1ccccc1)c1ccc(Cl)s1` (stereo not given), for which the Potency result in assay [11], in [12], in [13], in [14] and in assay [15] was “inactive” each time.
